The supplement of paper PMC10849652
Targets with a hit are over-represented here; the source holds about 8,800 in all. About 0.5% of all pairs of compound and target were hits.

Legend:
Test in all cases: log2 fold change, soluble protein after heating vs DMSO (PISA); higher = thermal stabilisation; K562 lysate, 10 uM; active = over 0.2 and 3.5 SD of the protein, either way, in both replicates (recomputed)
[1] = compound: NCC(=O)Nc1ccc(-n2nc(C(F)(F)F)cc2-c2ccc3c(ccc4ccccc43)c2)cc1
Procedure, shortened: (§1)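 K562 pellets were dounce-homogenised in PBS pH 7.4 containing 1 mM MgCl2, and the crude extract, at 1 mg/mL protein, was exposed to 10 μM compound for 30 min. Aliquots were heated for 3 min across 48°C-58°C, pooled, brought to 0.5% NP-40 at 4°C and spun at 21,000xg for 90 min, with the supernatant taken as soluble protein. TMTpro 16plex LC-MS/MS with equalised channel sums quantified that protein. Values are log-two fold changes in thermal stability relative to solvent controls, taken from duplicates.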

[2] = compound: O=C(CCCCCCC(=O)Nc1ccccc1)NO [vorinostat]
Procedure, shortened: as §1

[3] = compound: O=C(O)c1ccc2c(c1)nc(Nc1cccc(Cl)c1)c1ccncc12 [silmitasertib]
Procedure, shortened: as §1

[4] = compound: O=C1NC(=O)C(c2cnc3ccccn23)=C1c1cn2c3c(cc(F)cc13)CN(C(=O)N1CCCCC1)CC2
Procedure, shortened: as §1

[5] = compound: c1cn2cc(-c3ccc4cn[nH]c4c3)nc(Nc3ccc(N4CCOCC4)cc3)c2n1 [entospletinib]
Procedure, shortened: as §1

UniProt Q9NW64, sequence (Q9NW64 whole entry, looked up): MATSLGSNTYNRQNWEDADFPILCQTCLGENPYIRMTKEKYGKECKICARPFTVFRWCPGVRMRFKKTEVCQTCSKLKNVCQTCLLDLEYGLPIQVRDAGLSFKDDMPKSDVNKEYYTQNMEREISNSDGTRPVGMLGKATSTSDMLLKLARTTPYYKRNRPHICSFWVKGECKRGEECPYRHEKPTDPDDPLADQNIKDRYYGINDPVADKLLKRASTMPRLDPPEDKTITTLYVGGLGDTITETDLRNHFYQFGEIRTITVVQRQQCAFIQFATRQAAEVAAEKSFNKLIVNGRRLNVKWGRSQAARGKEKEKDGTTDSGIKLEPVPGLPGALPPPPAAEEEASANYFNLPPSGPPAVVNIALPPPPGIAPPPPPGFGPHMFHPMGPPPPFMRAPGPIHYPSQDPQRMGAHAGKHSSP
UniProt Q13464, sequence (Q13464 whole entry, looked up): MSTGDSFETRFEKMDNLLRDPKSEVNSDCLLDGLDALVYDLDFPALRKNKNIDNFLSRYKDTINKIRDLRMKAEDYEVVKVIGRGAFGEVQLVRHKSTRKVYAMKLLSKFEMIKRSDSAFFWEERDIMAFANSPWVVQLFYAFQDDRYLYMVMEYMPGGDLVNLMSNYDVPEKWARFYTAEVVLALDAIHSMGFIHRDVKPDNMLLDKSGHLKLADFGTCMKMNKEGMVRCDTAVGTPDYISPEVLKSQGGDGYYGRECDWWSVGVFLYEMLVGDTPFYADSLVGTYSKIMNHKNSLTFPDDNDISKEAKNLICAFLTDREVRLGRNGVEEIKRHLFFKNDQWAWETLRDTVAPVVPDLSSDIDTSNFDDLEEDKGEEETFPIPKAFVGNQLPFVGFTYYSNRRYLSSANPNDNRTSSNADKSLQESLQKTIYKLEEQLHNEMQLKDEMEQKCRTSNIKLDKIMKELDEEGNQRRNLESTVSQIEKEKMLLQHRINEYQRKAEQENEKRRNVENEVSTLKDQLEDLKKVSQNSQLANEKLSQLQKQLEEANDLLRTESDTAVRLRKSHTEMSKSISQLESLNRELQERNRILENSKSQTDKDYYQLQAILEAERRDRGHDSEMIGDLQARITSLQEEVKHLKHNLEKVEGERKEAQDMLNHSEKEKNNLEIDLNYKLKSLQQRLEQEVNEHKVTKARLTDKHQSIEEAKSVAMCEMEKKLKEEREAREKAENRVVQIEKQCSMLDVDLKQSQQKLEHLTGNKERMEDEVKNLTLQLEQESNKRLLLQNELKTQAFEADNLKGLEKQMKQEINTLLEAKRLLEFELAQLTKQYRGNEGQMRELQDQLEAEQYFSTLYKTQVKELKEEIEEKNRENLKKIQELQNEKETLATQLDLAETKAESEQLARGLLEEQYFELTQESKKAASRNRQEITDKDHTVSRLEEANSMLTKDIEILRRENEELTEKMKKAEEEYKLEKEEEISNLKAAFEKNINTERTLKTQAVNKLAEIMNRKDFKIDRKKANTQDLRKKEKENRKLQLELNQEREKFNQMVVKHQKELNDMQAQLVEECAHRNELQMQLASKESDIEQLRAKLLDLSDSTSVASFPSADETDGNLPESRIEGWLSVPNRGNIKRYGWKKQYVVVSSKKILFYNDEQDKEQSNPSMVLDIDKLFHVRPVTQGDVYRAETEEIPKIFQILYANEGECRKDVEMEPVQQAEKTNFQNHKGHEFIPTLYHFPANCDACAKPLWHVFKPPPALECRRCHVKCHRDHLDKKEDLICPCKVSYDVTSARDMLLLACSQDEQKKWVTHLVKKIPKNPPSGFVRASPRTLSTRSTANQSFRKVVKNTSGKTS
UniProt Q86VV8, sequence (Q86VV8 whole entry, looked up): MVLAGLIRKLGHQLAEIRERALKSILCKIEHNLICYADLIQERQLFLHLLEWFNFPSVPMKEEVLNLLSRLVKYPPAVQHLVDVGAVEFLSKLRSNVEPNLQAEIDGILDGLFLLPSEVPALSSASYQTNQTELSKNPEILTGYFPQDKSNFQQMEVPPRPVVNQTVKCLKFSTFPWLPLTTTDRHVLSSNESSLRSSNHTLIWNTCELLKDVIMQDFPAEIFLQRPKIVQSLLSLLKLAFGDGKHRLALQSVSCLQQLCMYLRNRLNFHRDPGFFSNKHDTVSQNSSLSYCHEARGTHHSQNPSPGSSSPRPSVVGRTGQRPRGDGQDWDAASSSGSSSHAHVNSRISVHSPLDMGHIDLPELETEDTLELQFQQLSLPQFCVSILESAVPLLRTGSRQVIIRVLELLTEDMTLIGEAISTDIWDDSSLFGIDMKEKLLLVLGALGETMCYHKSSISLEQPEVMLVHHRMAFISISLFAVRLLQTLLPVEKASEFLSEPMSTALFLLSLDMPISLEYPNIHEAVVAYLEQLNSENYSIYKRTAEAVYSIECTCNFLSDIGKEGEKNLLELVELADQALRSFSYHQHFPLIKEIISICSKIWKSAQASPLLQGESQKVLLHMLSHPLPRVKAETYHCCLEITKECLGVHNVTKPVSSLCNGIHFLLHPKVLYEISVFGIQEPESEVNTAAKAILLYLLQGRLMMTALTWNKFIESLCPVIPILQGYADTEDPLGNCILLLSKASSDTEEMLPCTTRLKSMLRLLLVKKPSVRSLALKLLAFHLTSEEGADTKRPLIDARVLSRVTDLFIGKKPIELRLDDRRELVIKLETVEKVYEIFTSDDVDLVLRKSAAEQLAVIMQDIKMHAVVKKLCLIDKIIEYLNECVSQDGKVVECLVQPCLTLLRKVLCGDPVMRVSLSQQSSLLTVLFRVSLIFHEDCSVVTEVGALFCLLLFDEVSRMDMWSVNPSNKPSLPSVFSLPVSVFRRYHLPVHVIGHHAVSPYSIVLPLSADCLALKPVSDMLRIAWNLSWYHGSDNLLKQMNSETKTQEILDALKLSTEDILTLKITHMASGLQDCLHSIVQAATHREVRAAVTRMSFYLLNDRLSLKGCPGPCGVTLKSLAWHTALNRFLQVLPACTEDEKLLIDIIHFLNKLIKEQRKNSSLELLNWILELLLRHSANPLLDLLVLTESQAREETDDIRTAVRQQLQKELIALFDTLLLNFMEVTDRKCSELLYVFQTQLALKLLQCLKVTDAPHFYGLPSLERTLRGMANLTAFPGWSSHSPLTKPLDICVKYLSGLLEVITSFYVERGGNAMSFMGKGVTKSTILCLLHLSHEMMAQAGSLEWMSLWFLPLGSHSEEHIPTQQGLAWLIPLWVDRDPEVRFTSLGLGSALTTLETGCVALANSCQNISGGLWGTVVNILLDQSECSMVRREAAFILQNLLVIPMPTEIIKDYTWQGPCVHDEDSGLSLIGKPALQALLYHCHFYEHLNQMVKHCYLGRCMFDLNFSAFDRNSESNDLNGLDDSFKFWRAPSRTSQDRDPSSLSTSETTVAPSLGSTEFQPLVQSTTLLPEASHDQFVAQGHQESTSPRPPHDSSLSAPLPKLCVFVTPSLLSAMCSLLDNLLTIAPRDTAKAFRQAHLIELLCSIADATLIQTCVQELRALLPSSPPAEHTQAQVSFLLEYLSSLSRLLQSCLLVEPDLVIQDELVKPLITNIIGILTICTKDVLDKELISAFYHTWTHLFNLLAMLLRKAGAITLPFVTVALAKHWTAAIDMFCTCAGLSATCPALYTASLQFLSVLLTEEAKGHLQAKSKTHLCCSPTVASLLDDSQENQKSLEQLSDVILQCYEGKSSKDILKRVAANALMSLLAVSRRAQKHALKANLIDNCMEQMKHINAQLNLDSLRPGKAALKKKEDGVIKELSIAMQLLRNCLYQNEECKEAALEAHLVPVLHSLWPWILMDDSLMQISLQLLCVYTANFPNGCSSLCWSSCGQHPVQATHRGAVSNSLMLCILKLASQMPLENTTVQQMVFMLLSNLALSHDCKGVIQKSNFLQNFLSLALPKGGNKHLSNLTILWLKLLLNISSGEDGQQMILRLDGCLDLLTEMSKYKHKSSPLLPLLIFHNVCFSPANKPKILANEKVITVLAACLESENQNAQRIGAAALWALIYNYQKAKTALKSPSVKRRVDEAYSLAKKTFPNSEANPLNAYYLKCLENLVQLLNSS
UniProt Q9NR31, sequence (Q9NR31 whole entry, looked up): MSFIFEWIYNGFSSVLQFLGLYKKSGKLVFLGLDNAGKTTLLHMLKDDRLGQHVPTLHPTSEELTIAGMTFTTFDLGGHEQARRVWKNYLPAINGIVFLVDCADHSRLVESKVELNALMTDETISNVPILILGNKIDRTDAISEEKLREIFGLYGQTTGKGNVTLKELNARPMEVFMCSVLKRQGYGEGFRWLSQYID
UniProt Q9BUV8, sequence (Q9BUV8 whole entry, looked up): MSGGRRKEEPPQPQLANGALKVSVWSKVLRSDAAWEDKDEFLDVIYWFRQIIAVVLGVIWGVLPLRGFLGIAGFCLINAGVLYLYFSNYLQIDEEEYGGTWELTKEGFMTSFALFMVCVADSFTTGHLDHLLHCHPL
UniProt Q96JX3, sequence (Q96JX3 whole entry, looked up): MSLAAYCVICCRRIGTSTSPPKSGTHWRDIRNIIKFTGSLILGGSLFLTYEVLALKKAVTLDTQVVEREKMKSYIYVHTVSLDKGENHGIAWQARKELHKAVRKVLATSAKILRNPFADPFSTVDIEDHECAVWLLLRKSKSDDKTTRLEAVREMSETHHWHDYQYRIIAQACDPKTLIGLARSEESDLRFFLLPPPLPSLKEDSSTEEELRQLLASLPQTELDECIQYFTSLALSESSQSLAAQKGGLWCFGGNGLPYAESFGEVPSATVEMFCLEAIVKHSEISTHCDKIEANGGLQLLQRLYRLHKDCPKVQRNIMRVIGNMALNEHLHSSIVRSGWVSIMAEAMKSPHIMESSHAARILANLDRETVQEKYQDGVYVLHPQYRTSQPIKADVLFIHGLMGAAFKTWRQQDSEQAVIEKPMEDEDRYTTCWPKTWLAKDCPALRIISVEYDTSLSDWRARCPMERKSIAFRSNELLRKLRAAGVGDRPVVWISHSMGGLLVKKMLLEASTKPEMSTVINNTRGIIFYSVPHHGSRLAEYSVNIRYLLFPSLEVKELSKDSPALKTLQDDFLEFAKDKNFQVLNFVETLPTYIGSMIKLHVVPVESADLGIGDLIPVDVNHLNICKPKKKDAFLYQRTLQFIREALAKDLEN

Target	log2 fold change [1]	log2 fold change [2]	log2 fold change [3]	log2 fold change [4]	log2 fold change [5]
RBBP7 (UniProt Q16576)	-0.005 (inactive)	-0.091 (inactive)	0.033 (inactive)	-0.167 (inactive)	0 (inactive)
RLIM (UniProt Q9NVW2)	–	–	–	0.289 (inactive)	–
RTTN (UniProt Q86VV8)	-0.14 (inactive)	-0.607 (active)	0.138 (inactive)	–	0.053 (inactive)
SAR1A (UniProt Q9NR31)	0.004 (inactive)	0.056 (inactive)	-0.077 (inactive)	-0.039 (inactive)	-0.089 (inactive)
SERAC1 (UniProt Q96JX3)	–	0.236 (inactive)	0.155 (inactive)	–	-0.001 (inactive)
ROCK1 (UniProt Q13464)	0 (inactive)	-0.211 (active)	–	-0.017 (inactive)	-0.016 (inactive)
RXRA (UniProt P19793)	–	-0.154 (inactive)	0.07 (inactive)	-0.08 (inactive)	–
RBM22 (UniProt Q9NW64)	0.024 (inactive)	-0.23 (active)	0 (inactive)	-0.053 (inactive)	-0.023 (inactive)
RAB5IF isoform 5 (UniProt Q9BUV8)	-0.039 (inactive)	-0.039 (inactive)	-0.007 (inactive)	–	-0.015 (inactive)
RBM4 isoform 3 (UniProt Q9BWF3)	–	–	–	-0.099 (inactive)	–
RAD54L2 (UniProt Q9Y4B4)	0.119 (inactive)	-0.487 (active)	0.04 (inactive)	0.01 (inactive)	0.014 (inactive)
RALGAPB isoform 3 (UniProt Q86X10)	–	–	–	–	-0.045 (inactive)
